Measured values as given in PubChem BioAssay (EPA / NIEHS).
“And” between values parts separate entries of the source, which are not always exact repeats. Equal values may be shown once. Some compounds were tested as several samples or in several runs, with calls that do not always agree. The source made the active and inactive calls. The calls were made as follows: active = hit-call score of the fitted dose curve at least 0.9, where 1 is the maximum; inactive = score below 0.9.

How the values were obtained:
[1] = read-out: TIMP metallopeptidase inhibitor 2 (TIMP2), TIMP2 (gene 7077); assay: BSK_KF3CT_TIMP2: BioMAP Diversity Plus: KF3CT Assay for TIMP metallopeptidase inhibitor 2 (TIMP2) Biomarker Activity (AID 2283071); conditions: primary human keratinocytes with fibroblasts; actives raise or lower the signal
Procedure, shortened: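 Keratinocyte–fibroblast co-culture, 24 h exposure; TIMP-2 ELISA, DMSO-normalised bidirectional fit. Parallel SRB (0.1%, TCA-fixed, 560 nm) total-protein staining gauges cytotoxicity.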

[2] = read-out: Transforming growth factor beta 1 (TGFb1), TGFB1 (gene 7040); assay: BSK_KF3CT_TGFb1: BioMAP Diversity Plus: KF3CT Assay for Transforming growth factor beta 1 (TGFb1) Biomarker Activity (AID 2283072); conditions: primary human keratinocytes with fibroblasts; actives raise or lower the signal
Procedure, shortened: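 Signal changes in either direction, relative to DMSO, define activity here. TGF-b1 is read by ELISA from a human keratinocyte-fibroblast co-culture 24 h post-dose.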

[3] = read-out: C-C motif chemokine 2 (Homo sapiens) (UniProt P13500); assay: BSK_KF3CT_MCP1: BioMAP Diversity Plus: KF3CT Assay for Monocyte Chemoattractant Protein 1 (MCP1/CCL2) Biomarker Activity (AID 2283073); conditions: primary human keratinocytes with fibroblasts; actives raise or lower the signal
Procedure, shortened: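 Human keratinocyte plus foreskin fibroblast primary co-culture exposed to chemical for 24 h. MCP-1 levels measured by ELISA. Bidirectional curve fitting relative to DMSO negative control as baseline.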

[4] = read-out: Matrix Metallopeptidase 9 (MMP9), MMP9 (gene 4318); assay: BSK_KF3CT_MMP9: BioMAP Diversity Plus: KF3CT Assay for Matrix Metallopeptidase 9 (MMP9) Biomarker Activity (AID 2283074); conditions: primary human keratinocytes with fibroblasts; actives raise or lower the signal;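 as to AC50: MMP9 protein level quantified by ELISA in the co-culture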
Procedure, shortened: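 Human keratinocyte and foreskin fibroblast co-culture exposed to chemicals for 24 h; MMP9 biomarker measured by ELISA, bidirectional fitting relative to DMSO; cytotoxicity tracked by SRB total protein staining in parallel cultures.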

[5] = read-out: urokinase plasminogen activator (uPA), PLAU (gene 5328); assay: BSK_KF3CT_uPA: BioMAP Diversity Plus: KF3CT Assay for urokinase plasminogen activator (uPA) Biomarker Activity (AID 2283075); conditions: primary human keratinocytes with fibroblasts; actives raise or lower the signal
Procedure, shortened: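 Primary human keratinocyte/foreskin fibroblast co-culture exposed to chemical; uPA measured by ELISA at 24 h. Bidirectional fit versus DMSO, with parallel SRB total-protein staining for cytotoxicity.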

[6] = read-out: CD40, CD40 (gene 958); assay: BSK_LPS_CD40: BioMAP Diversity Plus: LPS Assay for CD40 Biomarker Activity (AID 2283076); conditions: primary human HUVEC with PBMC; actives raise or lower the signal
Procedure, shortened: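 Primary human umbilical vein endothelial cells co-cultured with peripheral blood mononuclear cells, LPS-stimulated, were dosed with chemical and read 24 h later. CD40 levels were measured by ELISA and fitted bidirectionally against DMSO as negative control and baseline.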

[7] = read-out: E-selectin (Homo sapiens) (UniProt P16581); assay: BSK_LPS_Eselectin: BioMAP Diversity Plus: LPS Assay for Eselectin Biomarker Activity (AID 2283077); conditions: primary human HUVEC with PBMC; actives raise or lower the signal
Procedure, shortened: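 Human umbilical vein endothelial cells co-cultured with peripheral blood mononuclear cells under LPS stimulation; E-selectin measured by ELISA 24 h after chemical dosing. Activity fitted bidirectionally against DMSO as negative control and baseline.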

[8] = read-out: Interleukin-8 (IL8), CXCL8 (gene 3576); assay: BSK_LPS_IL8: BioMAP Diversity Plus: LPS Assay for Interleukin-8 (IL8) Biomarker Activity (AID 2283078); conditions: primary human HUVEC with PBMC; actives raise or lower the signal
Procedure, shortened: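 Human umbilical vein endothelial cells co-cultured with PBMC were stimulated with LPS; IL-8 levels were measured by ELISA 24 h after chemical dosing. Activity was fitted bidirectionally against DMSO as negative control and baseline.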

[9] = BSK_LPS_SRB: Viability Assessment in the BioMAP Diversity Plus: LPS Assay (AID 2283079); conditions: primary human HUVEC with PBMC;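 also: total protein by sulforhodamine B absorbance as a cytotoxicity measure; measured one day after compound addition; fitted in both directions against DMSO so loss or gain of signal counts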
Procedure, shortened: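 Human umbilical vein endothelial cells co-cultured with PBMC (LPS system) were dosed for 24 h. Total protein was stained with 0.1% sulforhodamine B after 10% TCA fixation, read at 560 nm, and fitted bidirectionally against DMSO baseline.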

[10] = read-out: Interleukin-1 alpha (IL1a), IL1A (gene 3552); assay: BSK_LPS_IL1a: BioMAP Diversity Plus: LPS Assay for Interleukin-1 alpha (IL1a) Biomarker Activity (AID 2283080); conditions: primary human HUVEC with PBMC; actives raise or lower the signal
Procedure, shortened: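 Human umbilical vein endothelial cells co-cultured with peripheral blood mononuclear cells were LPS-stimulated and exposed to test chemicals for 24 h. IL-1 alpha was quantified by ELISA, with bidirectional curve fitting against DMSO as the negative control and baseline.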

Measured: AC50

Chain of E-selectin (Homo sapiens) (P16581 whole entry, looked up): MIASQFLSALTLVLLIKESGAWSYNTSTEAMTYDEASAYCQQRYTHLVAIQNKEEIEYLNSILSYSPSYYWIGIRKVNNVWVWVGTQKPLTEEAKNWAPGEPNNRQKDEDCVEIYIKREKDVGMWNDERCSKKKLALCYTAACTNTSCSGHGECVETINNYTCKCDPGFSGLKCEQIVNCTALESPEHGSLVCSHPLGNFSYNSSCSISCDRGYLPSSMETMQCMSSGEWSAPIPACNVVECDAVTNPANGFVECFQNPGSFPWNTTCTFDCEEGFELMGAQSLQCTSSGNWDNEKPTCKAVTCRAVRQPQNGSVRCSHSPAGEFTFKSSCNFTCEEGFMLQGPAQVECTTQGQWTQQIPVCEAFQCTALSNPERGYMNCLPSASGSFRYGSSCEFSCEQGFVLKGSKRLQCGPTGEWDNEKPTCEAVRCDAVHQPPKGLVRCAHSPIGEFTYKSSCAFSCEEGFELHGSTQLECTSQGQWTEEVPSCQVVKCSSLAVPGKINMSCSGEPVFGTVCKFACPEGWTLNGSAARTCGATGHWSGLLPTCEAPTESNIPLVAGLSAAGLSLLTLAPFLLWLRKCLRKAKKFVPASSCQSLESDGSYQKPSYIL

COC(=O)c1ccccc1C(=O)OC
not listed: [10]
inactive: all other assays above

CC(C)(C)c1ccc(CSc2cnn(C(C)(C)C)c(=O)c2Cl)cc1
inactive: [2] | [7]
active: [1] 22.9 µM | [3] 20 µM | [4] 18.6 µM | [5] 4.28 µM | [6] 8.25 µM | [8] 3.16 µM | [9] 7.73 µM

CCCCOC(=O)c1ccccc1C(=O)OCCCC
inactive: [1] | [2] | [3] | [4] | [5] | [6] | [7] | [8] | [9]
active: [8] 25.3 µM | [9] 9.66 µM

CO/C=C(/C(=O)OC)c1ccccc1Oc1cc(Oc2ccccc2C#N)ncn1
inactive: [1] | [2] | [3] | [4] | [5] | [6] | [7]
active: [4] 2.7 µM | [6] 19.9 µM and 10 µM and 12.9 µM | [7] 10.9 µM and 5.78 µM and 5.72 µM

O=C(O)c1nc(Cl)ccc1Cl
not listed: [10]
inactive: all other assays above

CCc1nn(C)c(C(=O)NCc2ccc(C(C)(C)C)cc2)c1Cl
active: [1] 27.7 µM | [3] 27.1 µM | [4] 30.6 µM | [5] 35.4 µM | [6] 24.3 µM | [7] 20 µM | [8] 20 µM | [9] 30 µM
inactive: [2]

C=CCC1=C(C)C(OC(=O)C2C(C=C(C)C)C2(C)C)CC1=O (configuration not stated)
active: [1] 31.1 µM and 32.9 µM and 26.7 µM | [2] 26.6 µM and 33.3 µM and 21 µM | [3] 33.6 µM and 36.4 µM and 28.4 µM | [4] 33.6 µM [middle of 4 runs] | [5] 33.8 µM and 33.3 µM | [6] 24.2 µM and 21 µM and 27.6 µM | [7] 31.5 µM and 33.3 µM and 33.1 µM | [8] 32 µM [middle of 4 runs] | [9] 33.1 µM [middle of 4 runs]
inactive: [1] | [2] | [3] | [5] | [6] | [7]

C#CCOS(=O)OC1CCCCC1Oc1ccc(C(C)(C)C)cc1 (configuration not stated)
active: [1] 14 µM | [3] 10.2 µM | [4] 12.1 µM | [5] 14.3 µM | [6] 6.59 µM | [7] 4.28 µM | [8] 6.7 µM | [9] 12.6 µM
inactive: [2]

Cc1ccc(-c2c(Cl)nc(C#N)n2S(=O)(=O)N(C)C)cc1
inactive: [1] | [2] | [3] | [5]
active: [4] 6.7 µM | [6] 14.9 µM | [7] 39.2 µM | [8] 27.6 µM | [9] 26 µM

C=CC1(C)OC(=O)N(c2cc(Cl)cc(Cl)c2)C1=O (configuration not stated)
inactive: all assays above

N#Cc1cc(Br)c(O)c(Br)c1
active: [6] 9.86 µM | [9] 3.97 µM | [10] 20 µM
inactive: all other assays above

CN(C)C(=S)SSC(=S)N(C)C
active: [1] 6.4 µM | [2] 8.71 µM | [3] 5.09 µM | [4] 7.1 µM | [5] 10.3 µM | [6] 24.7 µM | [7] 28.5 µM | [8] 26.5 µM | [9] 22.9 µM

CC(C)Oc1cc(-n2nc(C(C)(C)C)oc2=O)c(Cl)cc1Cl
active: [4] 28.8 µM | [6] 14.8 µM | [7] 31.3 µM | [8] 31.5 µM | [9] 29.3 µM
inactive: [1] | [2] | [3] | [5]

CC1=C(C(=O)Nc2ccccc2)SCCO1
inactive: all assays above

COC(=O)N(OC)c1ccccc1COc1ccn(-c2ccc(Cl)cc2)n1
inactive: [1] | [2] | [5] | [10]
active: [3] 2.56 µM | [4] 3.97 µM | [6] 20 µM | [7] 6.89 µM | [8] 3.97 µM | [9] 10.1 µM

COc1nc(NC(C)C)nc(NC(C)C)n1
not listed: [10]
inactive: all other assays above
